Hits are enriched below; roughly 28% of the tested compounds scored in any of these assays.
hDAT+cocaine – changed human dopamine transporter uptake under cocaine IC80. Q01959. LLC-PK1 hDAT cells, [14C]-dopamine uptake with cocaine IC80; actives deviate in either direction. B-score at 10 µM. 110,000 compounds, 1.3% hits. AID 449768;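 active = Z score or B-score, a plate-position-corrected score, falls beyond the plate's 99.7% confidence bounds, in either direction; inactive = both scores lie inside the 99.7% bounds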;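 note: scored against the spread of the other compound wells on the same plate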
D1 allo mod – D1 dopamine receptor (human) allosteric modulation | P21728 | HEK293 D1, CRE-luciferase, dopamine EC30 potentiation; actives deviate in either direction | B-score at 10 µM | 58,000 compounds, 5.9% hits | AID 641;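 active = luminescence count or its row- and column-corrected plate score outside the 99.7% band of the plate's sample wells, on either side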
Target sequence (P21728 whole entry, looked up): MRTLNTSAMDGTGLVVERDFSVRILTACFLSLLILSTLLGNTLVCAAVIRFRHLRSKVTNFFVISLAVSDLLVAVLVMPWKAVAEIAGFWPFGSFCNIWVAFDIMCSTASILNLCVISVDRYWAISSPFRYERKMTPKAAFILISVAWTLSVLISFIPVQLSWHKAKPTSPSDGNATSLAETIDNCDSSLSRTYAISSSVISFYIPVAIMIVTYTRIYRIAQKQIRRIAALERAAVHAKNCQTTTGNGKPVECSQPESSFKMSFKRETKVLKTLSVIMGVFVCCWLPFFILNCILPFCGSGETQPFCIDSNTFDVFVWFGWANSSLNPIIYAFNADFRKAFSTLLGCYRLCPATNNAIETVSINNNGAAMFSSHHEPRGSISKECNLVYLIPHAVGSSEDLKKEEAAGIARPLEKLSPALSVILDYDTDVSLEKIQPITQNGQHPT
CYP2C9 inhib – human CYP2C9 inhibition; inhibition, % at 5 µM; CYP2C9 Supersomes, luciferin-H conversion, luminescence; 96,000 compounds, 20% hits;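 active = blocking of liver enzyme CYP2C9 beyond about 50% at 5 µM, limit read from the data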
CYP2C9 act – CYP2C9 (human) activation | activation factor at 5 µM | P11712 | recombinant CYP2C9, luciferin-H conversion, luminescence; stronger effect = higher value; factor 1 = untreated enzyme, 0 = blocked | AID 1024 | 96,000 compounds, 1.4% hits;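 active = activation factor of 2 or more for CYP2C9 at a 5 µM dose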;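 note: 0 = sulfaphenazole-blocked wells and 1 = vehicle-only wells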
CYP2C19 inh – inhibitors of human CYP2C19; CYP2C19 Supersomes, luciferin-H EGE luminescence, 30 min; 96,000 compounds, 21% hits; inhibition, % at 5 µM; P33261; AID 778;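 active = CYP2C19 inhibition above a set limit at 5 µM in the primary screen, cut at about 50% in these data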;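 note: plate controls were negative control wells for no effect and 2.5 mM tranylcypromine positive control for full effect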
CYP2C19 activ – cytochrome P450 2C19 (human) activation. recombinant CYP2C19, luciferin-H EGE luminescence; stronger effect = higher value; 0 = fully inhibited enzyme, 1 = untreated enzyme. activation factor at 5 µM. 96,000 tested, under 10 active;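 active = activation factor of at least 2 at 5 µM in the primary screen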;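 note: 0 = wells with 2.5 mM tranylcypromine and 1 = vehicle-only wells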
Active calls of the source: *; / = no result shown.

SMILES	hDAT+cocaine	D1 allo mod	CYP2C9 inhib	CYP2C9 act	CYP2C19 inh	CYP2C19 activ
O=C(Cn1c(=O)n(Cc2ccccc2)c(=O)c2ccccc21)NCc1ccco1	0.134	/	24.6	0.8	51.9*	0.5
Cc1cccc2cc(CN(Cc3cccnc3)C(=O)c3ccccc3F)c(Cl)nc12	1.67	/	55.0*	0.4	67.5*	0.3
COCCN1C(=O)C(=O)/C(=C(/O)c2cccc(S(=O)(=O)N(C)C)c2)C12C(=O)N(C)c1ccccc12 (stereo not given)	0.0381	-1.55	83.5*	0.2	-15.9	1.2
Cc1cc(OC(=O)c2ccc(S(=O)(=O)N(C)C)cc2)cc(=O)o1	-1.27	0.112	-3.5	1	4.4	1
CCOc1ccccc1NS(=O)(=O)c1c(C)noc1C	-0.0951	-1.08	71.0*	0.3	74.7*	0.3
Cc1nn(-c2ccccc2)c2[nH]c(=O)c(CNc3ccc(N4CCOCC4)cc3)cc12	1.71	0.557	56.8*	0.4	33.7	0.7
CCOc1cc(C2C(C(=O)O)c3cc(OCC)c(OCC)cc3C(=O)N2C)ccc1O (stereo not given)	-1.52	-0.231	-18.8	1.2	-15.2	1.2
O=C(Cc1ccc(Cl)cc1)Nc1ccccc1N1CCOCC1	-1.14	/	40.9	0.6	84.1*	0.2
CC(NC(=O)c1cccs1)c1ccc2c(c1)OCO2 (stereo not given)	-1.23	-0.0953	75.9*	0.2	91.9*	0.1
COc1cc(C(=O)N(Cc2cccnc2)Cc2cc3cc4c(cc3[nH]c2=O)OCCO4)cc(OC)c1OC	-0.949	/	44.5	0.6	1.3	1
O=C(CN1C(=O)COc2ccccc21)Nc1ccc2c(c1)OCCO2	-0.521	-1.45	33.2	0.7	57.1*	0.4
COc1ccc(-c2nc(NC(=O)Cn3ccc(C(F)(F)F)n3)sc2C)cc1	1.28	/	39.8	0.6	57.4*	0.4
O=C(Nc1ccc2nc(-c3ccco3)[nH]c2c1)c1cccs1	-0.848	-2.93	/	/	/	/
CC(/C=N/n1c(-c2ccccc2)n[nH]c1=S)=C\c1ccco1	-0.0537	/	11.7	0.9	-3.2	1
CCNc1cc2n(c(=O)n1)CCc1cc(OC)c(OC)cc1-2	-0.713	1.78	-0.9	1	2.5	1
CN1CCN(c2ccc(NC(=O)COc3ccccc3Cl)cc2)CC1	0.335	-4.13*	0.3	1	21.8	0.8
Cc1ccccc1CNCc1cccnc1	-0.0645	/	15.9	0.8	-0.6	1
O=C(Nc1nccs1)c1cc2c(s1)CCCCC2	4.31*	/	33.3	0.7	31.3	0.7
CC1/C(=C\c2ccc(Cl)cc2)C(=O)C2CC1C2(C)C (stereo not given)	0.274	/	64.9*	0.4	76.8*	0.2
COC(=O)Nc1ccc(NC(C)=O)cc1	0.13	-0.5	-8.8	1.1	-12.1	1.1
COc1ccccc1CNc1nc2nc(C)c(C)c(=O)n2[nH]1	-0.971	0.0455	70.2*	0.3	14.3	0.9
CCC(C)NC(=O)CSc1nc(-c2cccs2)cc(C(F)(F)F)n1 (stereo not given)	0.147	/	88.5*	0.1	97.2*	0
CNC(=O)NC(=O)CSc1nnc(-c2ccco2)n1Cc1ccccc1	-0.7	/	-6.2	1.1	-11.3	1.1
CC(C)(C)C(=O)/C=C/Nc1ccccc1O	-0.0314	/	-1.5	1	-0.3	1
CC1(C)CC(=O)C=C(Nc2ccc(C(=O)O)cc2)C1	-1.16	/	/	/	/	/
SMILES	hDAT+cocaine	D1 allo mod	CYP2C9 inhib	CYP2C9 act	CYP2C19 inh	CYP2C19 activ
O=C(CCNS(=O)(=O)c1cccc2nsnc12)NC1CCN(Cc2ccccc2)CC1	-0.477	1.02	0.6	1	4.8	1
COc1ccc(N2C(=O)CCC2(C#N)c2ccc(OC)cc2)cc1 (stereo not given)	-0.13	/	23.2	0.8	65.7*	0.3
CNC(=O)c1ccccc1F	-1.36	/	-1.8	1	-28.1	1.3
Cc1nn(-c2ccc(Cl)cc2)c2[nH]c(=O)c(CNCc3ccc4c(c3)OCO4)cc12	-0.632	-0.485	55.6*	0.4	64.6*	0.4
O=C(Cn1sc2ccccc2c1=O)NC12CC3CC(CC(C3)C1)C2	-0.51	/	90.3*	0.1	39.0	0.6
CCOC(=O)[C@@H]1[C@H]2COc3ccccc3[C@@H]2N2C(=O)N(c3ccc(C(F)(F)F)cc3)C(=O)[C@]12C	0.376	/	/	/	/	/
COC(=O)C1=C(C(=O)OC)SC2(S1)C(C(=O)OC)=C(C(=O)OC)SC1=C2c2cc(C)cc(C)c2NC1(C)C	-0.348	/	78.6*	0.2	67.3*	0.3
O=C(c1ccc2ncsc2c1)N1CCN(c2ccc(O)cc2)CC1	0.72	/	15.8	0.8	6.3	0.9
Fc1ccccc1N1CC(c2ccccc2)C(c2cccs2)=N1 (stereo not given)	0.533	/	59.5*	0.4	23.8	0.8
C=C(C)COc1ccc(-c2nc(N)nc(C)c2Oc2ccccc2OC)c(O)c1	0.185	-0.00976	24.5	0.8	16.6	0.8
O=C(NCc1ccco1)c1ccc(Cn2c(=O)c3ccccc3n(Cc3cccc(F)c3)c2=O)cc1	0.063	/	60.8*	0.4	80.3*	0.2
CCCn1cc(S(=O)(=O)CC(=O)N2CCc3ccccc32)c2ccccc21	-0.822	0.295	78.9*	0.2	86.6*	0.1
CCCc1nc2ccccc2n1CCOC	0.00821	/	4.5	1	4.3	1
CCCn1c(SCC(=O)Nc2nccs2)nnc1-c1cccnc1	-0.478	0.768	-1.3	1	59.0*	0.4
Cc1ccc(-c2cc(C(=O)NCc3cccnc3)no2)cc1	0.439	0.0556	44.7	0.6	20.0	0.8
O=[N+]([O-])c1cccc(C(=Nc2cccc(Cl)c2)NO)c1	1.23	/	86.9*	0.1	90.7*	0.1
O=C(c1ccco1)N1CCN(C(=O)c2oc(=O)c3ccccc3c2-c2ccccc2)CC1	-0.152	0.803	59.9*	0.4	48.8	0.5
CC(C)=C(C#N)c1nc2ccccc2s1	0.168	1.23	-0.3	1	56.1*	0.4
CCCNC(=O)C(=O)NCCC1=CCCCC1	0.134	/	10.5	0.9	54.4*	0.5
Cc1cccc(NC(=O)c2nc[nH]c2C(=O)N[C@@H](CC(C)C)C(=O)OC(C)(C)C)c1	2.75*	/	/	/	/	/
CCOc1cc2[nH]c(=S)n(CC3CCCN3CC)c(=O)c2cc1OCC (stereo not given)	0.468	/	-5.7	1.1	-12.1	1.1
CCOc1ccc(N(CC(=O)NC(C)CC)S(=O)(=O)c2c(C)noc2C)cc1 (stereo not given)	1.08	-1.17	27.6	0.7	63.9*	0.4
Cn1c(=O)c2c(nc(CN3CCOCC3)n2CCCO)n(C)c1=O	-0.229	/	4.0	1	-6.2	1.1
CCN(CC)S(=O)(=O)c1cc(C(=O)OC)ccc1Cl	-0.567	0.647	3.7	1	61.8*	0.4
O=C(CS(=O)(=O)Cc1ccccc1)N1CCN(Cc2ccc3c(c2)OCO3)CC1	0.202	-0.965	23.4	0.8	21.8	0.8
Cc1ccc(S(=O)(=O)/C(C#N)=C/c2c(N3CC(C)OC(C)C3)nc3ccccn3c2=O)cc1 (stereo not given)	-0.587	/	56.7*	0.4	20.0	0.8
Cc1ccccc1-c1nc(CS(=O)(=O)CC(=O)N2CCc3ccccc32)c(C)o1	0.0221	0.296	/	/	/	/
COCC(=O)Nc1nc2ccccc2s1	-0.324	/	-16.0	1.2	5.4	0.9
CCOC(=O)Cc1[nH]nc2c1C(C1C=CCCC1)C(C#N)=C(N)O2 (stereo not given)	0.414	0.0172	70.8*	0.3	86.9*	0.1

Compound activity from PubChem BioAssay.
